# Test results: PMC7862700, “An all-to-all approach to the identification of sequence-specific readers for epigenetic DNA modifications on cytosine”
# Legend:
# Experiment in all cases: DAPPL (digital affinity profiling via proximity ligation, sequencing); 10 mM Tris-HCl pH 7.5, 50 mM NaCl, 1 mM DTT, 4% glycerol, room temperature, 30 min; GST-TFs on glutathione beads, 16-mer random dsDNA library, 0.1% formaldehyde crosslink after washing; high values mean tight binding
# FLI1 = biological target: T1, FLI1 (Homo sapiens, UniProt Q01543 1-452); details: protein: recombinant; tags: N-terminal GST; dsDNA, one strand shown
# T1 sequence: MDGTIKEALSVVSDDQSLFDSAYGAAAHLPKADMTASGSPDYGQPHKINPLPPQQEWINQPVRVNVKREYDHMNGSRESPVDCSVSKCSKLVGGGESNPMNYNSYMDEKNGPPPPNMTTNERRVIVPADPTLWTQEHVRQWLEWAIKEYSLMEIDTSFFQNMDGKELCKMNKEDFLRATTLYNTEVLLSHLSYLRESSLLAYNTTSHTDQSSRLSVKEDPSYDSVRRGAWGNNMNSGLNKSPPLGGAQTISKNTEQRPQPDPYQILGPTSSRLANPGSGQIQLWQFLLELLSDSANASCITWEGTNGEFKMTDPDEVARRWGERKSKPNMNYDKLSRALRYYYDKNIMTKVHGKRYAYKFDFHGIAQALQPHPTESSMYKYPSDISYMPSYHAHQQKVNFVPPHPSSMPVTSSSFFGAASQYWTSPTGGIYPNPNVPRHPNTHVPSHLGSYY
# Summary of the method: (§1)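 Human transcription factors fused to GST were expressed in yeast, captured on glutathione beads, given DNA barcodes and pooled with a GST-only negative control. Pools were incubated with 200 nmole of a 16-mer random double-stranded DNA library in Tris/NaCl/DTT/glycerol buffer at room temperature for 30 min. They were then washed, crosslinked with 0.1% formaldehyde, proximity-ligated (BsaI/T4 ligase, 1 h, 37 °C), PCR-amplified and sequenced on an Illumina NextSeq500. Binding signal is each 6-mer's read frequency for a factor divided by its frequency for the GST control.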
# ELK1 = biological target: T2, ELK1 (Homo sapiens, UniProt P19419 1-428); details: protein: recombinant; tags: N-terminal GST; dsDNA, one strand shown
# T2 sequence: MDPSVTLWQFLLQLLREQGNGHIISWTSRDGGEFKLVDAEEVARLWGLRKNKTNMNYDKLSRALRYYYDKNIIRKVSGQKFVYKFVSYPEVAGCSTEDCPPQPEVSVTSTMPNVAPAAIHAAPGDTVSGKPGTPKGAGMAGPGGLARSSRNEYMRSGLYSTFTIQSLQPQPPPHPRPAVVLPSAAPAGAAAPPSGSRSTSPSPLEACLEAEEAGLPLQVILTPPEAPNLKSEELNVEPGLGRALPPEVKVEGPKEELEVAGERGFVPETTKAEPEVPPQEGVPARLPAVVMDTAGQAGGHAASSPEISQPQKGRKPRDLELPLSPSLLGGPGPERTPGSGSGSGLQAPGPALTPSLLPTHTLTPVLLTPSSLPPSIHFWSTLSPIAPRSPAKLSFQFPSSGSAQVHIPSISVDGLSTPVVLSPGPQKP
# Summary of the method: as §1
# GABPA = biological target: T3, GABPA (Homo sapiens, UniProt Q06546 1-454); details: protein: recombinant; tags: N-terminal GST; dsDNA, one strand shown
# T3 sequence: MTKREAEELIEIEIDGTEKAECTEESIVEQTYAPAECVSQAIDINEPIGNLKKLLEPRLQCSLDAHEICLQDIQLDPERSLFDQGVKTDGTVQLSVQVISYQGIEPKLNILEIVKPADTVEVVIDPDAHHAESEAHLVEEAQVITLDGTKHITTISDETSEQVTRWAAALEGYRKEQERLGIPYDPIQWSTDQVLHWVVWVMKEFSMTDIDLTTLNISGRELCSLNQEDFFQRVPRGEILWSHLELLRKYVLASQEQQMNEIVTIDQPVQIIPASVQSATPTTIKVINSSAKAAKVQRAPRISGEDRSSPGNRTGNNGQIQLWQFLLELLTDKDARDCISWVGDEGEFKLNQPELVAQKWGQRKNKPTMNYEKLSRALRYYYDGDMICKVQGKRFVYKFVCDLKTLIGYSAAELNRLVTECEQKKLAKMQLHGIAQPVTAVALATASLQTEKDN
# Summary of the method: as §1
# ERG = biological target: T4, ERG (Homo sapiens, UniProt P11308 1-479); details: protein: recombinant; tags: N-terminal GST; dsDNA, one strand shown
# T4 sequence: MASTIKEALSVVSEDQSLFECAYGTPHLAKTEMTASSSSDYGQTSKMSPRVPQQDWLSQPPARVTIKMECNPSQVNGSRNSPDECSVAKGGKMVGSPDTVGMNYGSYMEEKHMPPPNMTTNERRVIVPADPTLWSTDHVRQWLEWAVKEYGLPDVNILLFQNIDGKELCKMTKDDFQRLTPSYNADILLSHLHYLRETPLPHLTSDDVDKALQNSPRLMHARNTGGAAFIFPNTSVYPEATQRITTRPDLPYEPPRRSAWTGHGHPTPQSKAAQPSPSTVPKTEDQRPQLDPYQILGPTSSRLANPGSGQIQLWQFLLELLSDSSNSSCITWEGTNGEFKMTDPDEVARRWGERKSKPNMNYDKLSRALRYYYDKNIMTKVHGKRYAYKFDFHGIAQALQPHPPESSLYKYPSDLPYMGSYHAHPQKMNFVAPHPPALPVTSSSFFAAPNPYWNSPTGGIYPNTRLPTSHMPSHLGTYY
# Summary of the method: as §1
# ELF1 = ELF1 (Homo sapiens, UniProt P32519 1-619); details: protein: recombinant; tags: N-terminal GST; dsDNA, one strand shown
# Summary of the method: as §1
# EHF = biological target: T5, EHF (Homo sapiens, UniProt Q9NZC4 1-300); details: protein: recombinant; tags: N-terminal GST; dsDNA, one strand shown
# T5 sequence: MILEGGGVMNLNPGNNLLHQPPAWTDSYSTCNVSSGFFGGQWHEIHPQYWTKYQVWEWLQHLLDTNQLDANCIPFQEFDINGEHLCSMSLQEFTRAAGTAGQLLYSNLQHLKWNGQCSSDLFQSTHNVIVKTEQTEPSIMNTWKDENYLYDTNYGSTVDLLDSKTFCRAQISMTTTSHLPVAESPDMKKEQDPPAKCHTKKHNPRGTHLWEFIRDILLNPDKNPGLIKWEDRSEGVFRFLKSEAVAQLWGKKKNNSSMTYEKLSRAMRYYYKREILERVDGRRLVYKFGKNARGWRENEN
# Summary of the method: as §1
# SPI1 = SPI1 (Homo sapiens, UniProt P17947 1-270); details: protein: recombinant; tags: N-terminal GST; dsDNA, one strand shown
# Summary of the method: as §1
# SPIB = SPIB (Homo sapiens, UniProt Q01892 1-262); details: protein: recombinant; tags: N-terminal GST; dsDNA, one strand shown
# Summary of the method: as §1
# ELK3 = biological target: T6, ELK3 (Homo sapiens, UniProt P41970 1-407); details: protein: recombinant; tags: N-terminal GST; dsDNA, one strand shown
# T6 sequence: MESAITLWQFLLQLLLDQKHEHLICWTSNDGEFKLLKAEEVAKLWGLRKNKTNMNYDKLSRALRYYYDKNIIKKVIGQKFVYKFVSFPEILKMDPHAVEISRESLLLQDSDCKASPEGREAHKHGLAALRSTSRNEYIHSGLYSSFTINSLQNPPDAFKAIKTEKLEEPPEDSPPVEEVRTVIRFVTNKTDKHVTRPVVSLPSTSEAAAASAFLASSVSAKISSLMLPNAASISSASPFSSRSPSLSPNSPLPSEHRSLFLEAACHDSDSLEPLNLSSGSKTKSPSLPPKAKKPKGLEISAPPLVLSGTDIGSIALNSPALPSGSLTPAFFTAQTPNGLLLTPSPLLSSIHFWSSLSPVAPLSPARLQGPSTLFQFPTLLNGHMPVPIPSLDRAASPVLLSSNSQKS
# Summary of the method: as §1
# FEV = biological target: T7, FEV (Homo sapiens, UniProt Q99581 1-238); details: protein: recombinant; tags: N-terminal GST; dsDNA, one strand shown
# T7 sequence: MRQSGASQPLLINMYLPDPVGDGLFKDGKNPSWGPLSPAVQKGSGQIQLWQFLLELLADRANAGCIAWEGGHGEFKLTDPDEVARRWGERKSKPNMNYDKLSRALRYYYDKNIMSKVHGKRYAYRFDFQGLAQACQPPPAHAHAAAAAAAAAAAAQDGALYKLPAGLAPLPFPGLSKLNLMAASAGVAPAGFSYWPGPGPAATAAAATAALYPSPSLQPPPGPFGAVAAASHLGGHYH
# Summary of the method: as §1
# ETV5 = ETV5 (Homo sapiens, UniProt P41161 1-510); details: protein: recombinant; tags: N-terminal GST; dsDNA, one strand shown
# Summary of the method: as §1
# HSF1 = HSF1 (Homo sapiens, UniProt Q00613 1-529); details: protein: recombinant; tags: N-terminal GST; chain copies: 3; dsDNA, one strand shown
# Summary of the method: as §1
# SPIC = biological target: T8, SPIC (Homo sapiens, UniProt Q8N5J4 1-248); details: protein: recombinant; tags: N-terminal GST; dsDNA, one strand shown
# T8 sequence: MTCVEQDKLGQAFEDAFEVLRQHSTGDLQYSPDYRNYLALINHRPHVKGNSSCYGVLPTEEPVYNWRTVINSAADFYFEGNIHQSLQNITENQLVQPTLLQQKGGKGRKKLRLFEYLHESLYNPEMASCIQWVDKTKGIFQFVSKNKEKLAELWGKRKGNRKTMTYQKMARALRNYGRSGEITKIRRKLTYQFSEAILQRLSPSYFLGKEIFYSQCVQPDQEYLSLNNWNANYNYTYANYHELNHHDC
# Summary of the method: as §1
# ELF4 = ELF4 (Homo sapiens, UniProt Q99607 1-663); details: protein: recombinant; tags: N-terminal GST; dsDNA, one strand shown
# Summary of the method: as §1
# ELK4 = biological target: T9, ELK4 (Homo sapiens, UniProt P28324-2 1-405); details: protein: recombinant; tags: N-terminal GST; dsDNA, one strand shown
# T9 sequence: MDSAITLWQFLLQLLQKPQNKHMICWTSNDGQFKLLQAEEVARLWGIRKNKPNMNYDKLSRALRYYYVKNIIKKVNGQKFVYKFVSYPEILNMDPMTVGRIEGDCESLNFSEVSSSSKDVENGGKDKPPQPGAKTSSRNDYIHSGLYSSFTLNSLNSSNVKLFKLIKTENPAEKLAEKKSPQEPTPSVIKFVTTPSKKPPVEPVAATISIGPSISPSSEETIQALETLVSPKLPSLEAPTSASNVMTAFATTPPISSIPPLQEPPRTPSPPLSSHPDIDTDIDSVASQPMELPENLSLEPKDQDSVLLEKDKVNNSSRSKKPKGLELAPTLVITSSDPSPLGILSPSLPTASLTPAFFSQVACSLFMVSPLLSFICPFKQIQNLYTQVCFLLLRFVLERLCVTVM
# Summary of the method: as §1
# ETV2 = biological target: T10, ETV2 (Homo sapiens, UniProt O00321 1-342); details: protein: recombinant; tags: N-terminal GST; dsDNA, one strand shown
# T10 sequence: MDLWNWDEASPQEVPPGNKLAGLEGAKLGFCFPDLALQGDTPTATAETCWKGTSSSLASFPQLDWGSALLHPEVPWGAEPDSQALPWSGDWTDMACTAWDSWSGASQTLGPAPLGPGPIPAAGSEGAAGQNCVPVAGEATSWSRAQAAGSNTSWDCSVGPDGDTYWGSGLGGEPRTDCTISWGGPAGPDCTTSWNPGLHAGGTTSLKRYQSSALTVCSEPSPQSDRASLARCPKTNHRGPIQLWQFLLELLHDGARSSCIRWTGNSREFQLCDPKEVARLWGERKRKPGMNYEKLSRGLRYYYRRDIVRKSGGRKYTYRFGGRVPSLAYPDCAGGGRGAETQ
# Summary of the method: as §1
# ELF3 = biological target: T11, ELF3 (Homo sapiens, UniProt P78545 1-371); details: protein: recombinant; tags: N-terminal GST; dsDNA, one strand shown
# T11 sequence: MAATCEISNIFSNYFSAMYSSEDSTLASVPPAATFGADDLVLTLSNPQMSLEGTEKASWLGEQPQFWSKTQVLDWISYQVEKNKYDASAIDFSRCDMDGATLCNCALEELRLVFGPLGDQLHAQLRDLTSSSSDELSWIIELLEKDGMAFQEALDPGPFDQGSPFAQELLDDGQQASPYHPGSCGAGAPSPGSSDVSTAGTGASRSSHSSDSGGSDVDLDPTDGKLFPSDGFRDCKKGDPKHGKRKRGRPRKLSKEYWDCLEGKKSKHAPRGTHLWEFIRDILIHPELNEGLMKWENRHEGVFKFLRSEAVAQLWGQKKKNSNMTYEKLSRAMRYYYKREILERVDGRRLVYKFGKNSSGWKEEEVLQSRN
# Summary of the method: as §1
# CRX = CRX (Homo sapiens, UniProt O43186 1-299); details: protein: recombinant; tags: N-terminal GST; dsDNA, one strand shown
# Summary of the method: as §1
# ETV1 = ETV1 (Homo sapiens, UniProt P50549 1-477); details: protein: recombinant; tags: N-terminal GST; dsDNA, one strand shown
# Summary of the method: as §1
# Sequence of ELF4 (Q99607 whole entry): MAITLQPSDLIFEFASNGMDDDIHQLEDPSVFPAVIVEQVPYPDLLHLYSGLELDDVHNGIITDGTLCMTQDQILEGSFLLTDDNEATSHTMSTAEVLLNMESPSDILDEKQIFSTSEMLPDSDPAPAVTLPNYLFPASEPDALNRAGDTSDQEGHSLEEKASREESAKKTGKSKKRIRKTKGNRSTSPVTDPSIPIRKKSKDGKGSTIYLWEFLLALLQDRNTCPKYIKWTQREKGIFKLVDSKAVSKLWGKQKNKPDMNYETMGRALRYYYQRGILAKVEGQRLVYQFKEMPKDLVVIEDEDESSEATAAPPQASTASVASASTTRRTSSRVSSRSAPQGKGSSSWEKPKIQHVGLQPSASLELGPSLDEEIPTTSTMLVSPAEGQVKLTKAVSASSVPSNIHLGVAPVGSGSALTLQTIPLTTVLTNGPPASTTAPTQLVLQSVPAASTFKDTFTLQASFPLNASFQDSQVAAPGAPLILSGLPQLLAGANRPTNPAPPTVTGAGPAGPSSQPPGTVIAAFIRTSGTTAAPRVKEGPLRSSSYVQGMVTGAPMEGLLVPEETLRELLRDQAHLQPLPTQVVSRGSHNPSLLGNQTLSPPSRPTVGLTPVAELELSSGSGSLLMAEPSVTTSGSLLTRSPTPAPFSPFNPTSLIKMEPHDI
# Sequence of SPIB (Q01892 whole entry): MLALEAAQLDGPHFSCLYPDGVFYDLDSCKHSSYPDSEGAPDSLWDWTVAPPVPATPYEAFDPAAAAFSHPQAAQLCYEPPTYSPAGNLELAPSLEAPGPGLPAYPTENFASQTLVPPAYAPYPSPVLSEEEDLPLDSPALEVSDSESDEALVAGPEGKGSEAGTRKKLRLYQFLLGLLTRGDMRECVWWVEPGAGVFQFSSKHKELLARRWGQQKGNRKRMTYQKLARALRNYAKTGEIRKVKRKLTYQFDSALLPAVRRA
# Sequence of CRX (O43186 whole entry): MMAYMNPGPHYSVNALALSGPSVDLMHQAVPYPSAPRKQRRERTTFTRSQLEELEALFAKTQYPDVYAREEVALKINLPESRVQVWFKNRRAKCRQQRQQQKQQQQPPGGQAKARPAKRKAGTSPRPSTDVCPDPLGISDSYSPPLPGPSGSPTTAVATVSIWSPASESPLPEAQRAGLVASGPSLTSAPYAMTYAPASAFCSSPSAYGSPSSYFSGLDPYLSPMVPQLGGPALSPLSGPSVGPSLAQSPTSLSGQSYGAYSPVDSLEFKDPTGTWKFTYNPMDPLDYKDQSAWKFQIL
# Sequence of ETV1 (P50549 whole entry): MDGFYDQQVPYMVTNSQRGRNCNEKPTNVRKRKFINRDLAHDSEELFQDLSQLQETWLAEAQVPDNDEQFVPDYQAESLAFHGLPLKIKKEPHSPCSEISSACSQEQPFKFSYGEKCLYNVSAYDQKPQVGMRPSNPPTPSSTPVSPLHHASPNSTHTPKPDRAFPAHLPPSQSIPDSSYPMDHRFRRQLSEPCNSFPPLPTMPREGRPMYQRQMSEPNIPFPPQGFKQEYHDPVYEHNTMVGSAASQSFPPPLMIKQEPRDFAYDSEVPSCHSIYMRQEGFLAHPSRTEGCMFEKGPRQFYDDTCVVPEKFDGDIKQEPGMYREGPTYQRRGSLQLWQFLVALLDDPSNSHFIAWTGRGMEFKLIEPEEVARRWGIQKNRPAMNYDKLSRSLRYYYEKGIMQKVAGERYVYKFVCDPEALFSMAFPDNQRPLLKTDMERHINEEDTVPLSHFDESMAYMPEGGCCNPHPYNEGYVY
# Sequence of ELF1 (P32519 whole entry): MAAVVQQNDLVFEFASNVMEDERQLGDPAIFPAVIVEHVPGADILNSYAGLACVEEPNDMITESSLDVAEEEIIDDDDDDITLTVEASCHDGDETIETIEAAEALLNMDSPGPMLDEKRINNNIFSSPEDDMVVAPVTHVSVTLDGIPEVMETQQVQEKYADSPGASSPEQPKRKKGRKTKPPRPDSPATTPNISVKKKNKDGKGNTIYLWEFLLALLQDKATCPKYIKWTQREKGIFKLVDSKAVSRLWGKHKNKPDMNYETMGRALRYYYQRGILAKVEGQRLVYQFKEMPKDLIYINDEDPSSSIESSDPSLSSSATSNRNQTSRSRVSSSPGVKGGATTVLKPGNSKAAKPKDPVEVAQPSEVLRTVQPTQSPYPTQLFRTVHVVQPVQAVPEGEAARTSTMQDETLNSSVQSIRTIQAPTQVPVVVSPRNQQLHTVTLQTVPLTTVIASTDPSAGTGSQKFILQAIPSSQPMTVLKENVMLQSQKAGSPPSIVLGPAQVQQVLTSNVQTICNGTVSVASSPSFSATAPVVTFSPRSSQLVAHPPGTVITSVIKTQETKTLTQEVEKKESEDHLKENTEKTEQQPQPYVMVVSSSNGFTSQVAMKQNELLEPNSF
# Sequence of HSF1 (Q00613 whole entry): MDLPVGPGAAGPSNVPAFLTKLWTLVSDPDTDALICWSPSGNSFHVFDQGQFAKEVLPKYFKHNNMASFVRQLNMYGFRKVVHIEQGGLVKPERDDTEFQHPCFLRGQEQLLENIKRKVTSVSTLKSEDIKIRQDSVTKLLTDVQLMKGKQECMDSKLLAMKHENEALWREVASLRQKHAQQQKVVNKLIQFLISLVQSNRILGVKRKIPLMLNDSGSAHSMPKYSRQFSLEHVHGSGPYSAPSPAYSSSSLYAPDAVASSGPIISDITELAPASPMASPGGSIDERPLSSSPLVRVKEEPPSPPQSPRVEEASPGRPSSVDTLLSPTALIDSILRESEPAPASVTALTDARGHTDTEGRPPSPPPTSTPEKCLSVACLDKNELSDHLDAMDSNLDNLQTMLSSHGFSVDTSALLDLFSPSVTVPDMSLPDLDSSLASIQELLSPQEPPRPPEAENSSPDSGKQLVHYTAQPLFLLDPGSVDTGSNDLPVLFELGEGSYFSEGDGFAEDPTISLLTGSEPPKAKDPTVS
# Sequence of ETV5 (P41161 whole entry): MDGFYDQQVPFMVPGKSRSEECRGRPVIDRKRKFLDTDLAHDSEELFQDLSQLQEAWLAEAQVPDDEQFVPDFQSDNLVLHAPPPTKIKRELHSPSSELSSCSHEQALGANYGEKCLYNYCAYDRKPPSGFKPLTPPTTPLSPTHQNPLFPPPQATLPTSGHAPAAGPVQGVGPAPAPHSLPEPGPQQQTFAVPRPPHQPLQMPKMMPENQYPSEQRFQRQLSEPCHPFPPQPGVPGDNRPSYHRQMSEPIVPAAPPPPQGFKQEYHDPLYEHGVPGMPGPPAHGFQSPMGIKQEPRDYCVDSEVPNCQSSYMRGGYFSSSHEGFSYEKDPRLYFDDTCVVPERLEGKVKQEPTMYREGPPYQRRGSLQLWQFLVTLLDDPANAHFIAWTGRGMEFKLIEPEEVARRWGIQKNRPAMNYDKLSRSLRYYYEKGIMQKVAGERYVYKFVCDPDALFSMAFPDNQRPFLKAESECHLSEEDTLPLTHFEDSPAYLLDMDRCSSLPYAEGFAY
sequence,measurement,setting,value
CTCGAT,binding signal,FLI1,"1.48 fold enrichment (6-mer frequency, TF over GST control)"
same,binding signal,ELK1,"1.38 fold enrichment (6-mer frequency, TF over GST control)"
same,binding signal,GABPA,"1.32 fold enrichment (6-mer frequency, TF over GST control)"
same,binding signal,ERG,"1.26 fold enrichment (6-mer frequency, TF over GST control)"
same,binding signal,ELF1,"1.49 fold enrichment (6-mer frequency, TF over GST control)"
same,binding signal,EHF,"1.27 fold enrichment (6-mer frequency, TF over GST control)"
same,binding signal,SPI1,"1.36 fold enrichment (6-mer frequency, TF over GST control)"
same,binding signal,SPIB,"1.49 fold enrichment (6-mer frequency, TF over GST control)"
same,binding signal,ELK3,"1.18 fold enrichment (6-mer frequency, TF over GST control)"
same,binding signal,FEV,"1.29 fold enrichment (6-mer frequency, TF over GST control)"
same,binding signal,ETV5,"1.3 fold enrichment (6-mer frequency, TF over GST control)"
same,binding signal,HSF1,"2.06 fold enrichment (6-mer frequency, TF over GST control)"
same,binding signal,SPIC,"1.46 fold enrichment (6-mer frequency, TF over GST control)"
same,binding signal,ELF4,"1.43 fold enrichment (6-mer frequency, TF over GST control)"
same,binding signal,ELK4,"1.59 fold enrichment (6-mer frequency, TF over GST control)"
same,binding signal,ETV2,"1.25 fold enrichment (6-mer frequency, TF over GST control)"
same,binding signal,ELF3,"1.09 fold enrichment (6-mer frequency, TF over GST control)"
same,binding signal,CRX,"1.48 fold enrichment (6-mer frequency, TF over GST control)"
same,binding signal,ETV1,"1.27 fold enrichment (6-mer frequency, TF over GST control)"
